PubChem BioAssay (NCATS)
Results filed as inconclusive are left out. A call without a number means that no potency is given here. Values without a mark were called inactive. Activity calls are given as the source filed them. Calls come from the whole dose curve; as a rule, active = well fitted curve in the direction sought with a large enough effect; inconclusive = small, poorly fitted or top-dose-only effect, or another doubt; inactive = no such curve, though single readings can be large; an effect the other way counts as inactive or inconclusive.

Columns and labels:
C33A = test: Primary qHTS to identify gynecologic anti-cancer compounds using libraries of approved drugs and bioactive compounds (AID 1345084); conditions: Gynecologic cancer cell panel viability, ATPlite luminescence, 48 h; series mostly up to 57.5 µM; note: nearly all actives have a fitted effect of over 55% in size
How it was run: (§1)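 Cytotoxicity screen measuring ATP content by luciferase luminescence. Each compound is applied at five concentrations for 48 h at 37 C with 5% CO2.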

Es-2 = test: as above; conditions: Gynecologic cancer cell panel viability, ATPlite luminescence, 48 h; series mostly up to 57.5 µM
How it was run: as §1

HeLa = test: as above; conditions: Gynecologic cancer cell panel viability, ATPlite luminescence, 48 h; series mostly up to 57.5 µM
How it was run: as §1

Hek293T = test: as above; conditions: Gynecologic cancer cell panel viability, ATPlite luminescence, 48 h, control line for the selectivity index; series mostly up to 57.5 µM
How it was run: as §1

Tov112D = test: as above; conditions: Gynecologic cancer cell panel viability, ATPlite luminescence, 48 h; series mostly up to 57.5 µM
How it was run: as §1

JEG-3 = test: as above; conditions: Gynecologic cancer cell panel viability, ATPlite luminescence, 48 h; series mostly up to 57.5 µM
How it was run: as §1

PA-1 = test: as above; conditions: Gynecologic cancer cell panel viability, ATPlite luminescence, 48 h; series mostly up to 57.5 µM
How it was run: as §1

OV90 = test: as above; conditions: Gynecologic cancer cell panel viability, ATPlite luminescence, 48 h; series mostly up to 57.5 µM
How it was run: as §1

SKOV3 = test: as above; conditions: Gynecologic cancer cell panel viability, ATPlite luminescence, 48 h; series mostly up to 57.5 µM
How it was run: as §1

[1] = qHTS assay to identify inhibitors of the type 1 interferon - major histocompatibility complex class I in skeletal muscle: Counter screen cell viability and HiBit confirmation (AID 1347412); conditions: iHSKM muscle cells + IFN-b, HiBiT or CellTiter-Glo, 24 h; note: nearly all actives have a fitted effect of over 60% in size
How it was run: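 Myoblasts (C25cl48, HLA-B HiBiT) seeded in medium without dexamethasone, IFN-b 4 ng/ml added except unstimulated columns; 1 hr later compounds pinned (12-pt 1:3, top 46 uM final). Incubated 24 hrs, lysed 10 min, luminescence measured.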

Tov-21-G = test: Primary qHTS to identify gynecologic anti-cancer compounds using libraries of approved drugs and bioactive compounds (AID 1345084); conditions: Gynecologic cancer cell panel viability, ATPlite luminescence, 48 h; series mostly up to 57.5 µM; note: nearly all actives have a fitted effect of over 55% in size
How it was run: as §1

CAOV3 = test: as above; conditions: Gynecologic cancer cell panel viability, ATPlite luminescence, 48 h; series mostly up to 57.5 µM
How it was run: as §1

CASKI = test: as above; conditions: Gynecologic cancer cell panel viability, ATPlite luminescence, 48 h; series mostly up to 57.5 µM
How it was run: as §1
Potency is the fitted concentration of half-maximal effect.

Cn1ncc(Cl)c1-c1cc(C(=O)NC(CN)Cc2ccc(F)c(F)c2)oc1Cl (centres undefined)
Potency (C33A): 3.16 µM (active) | Potency (Es-2): inactive | Potency (HeLa): inactive | Potency (Hek293T): 0.794 µM (active) | Potency (Tov112D): inactive

C=C1C(=O)O[C@@H]2C[C@H](C)[C@@H]3CC(=O)C(C)=C3C[C@H]12
Potency (C33A): 28.2 µM (active) | Potency (HeLa): inactive

O=C(CN1C2=NCCN2c2ccccc21)c1ccc(-c2ccccc2)cc1
Potency (C33A): inactive | Potency (Es-2): inactive | Potency (HeLa): inactive | Potency (Hek293T): inactive | Potency (JEG-3): inactive | Potency (PA-1): inactive | Potency (Tov112D): inactive

CCN(CC)C(=O)c1ccc(Nc2nc(OCC3CCCCC3)c3[nH]cnc3n2)cc1
Potency (C33A): inactive | Potency (Es-2): inactive | Potency (HeLa): 28.2 µM (active) | Potency (Hek293T): inactive | Potency (JEG-3): inactive | Potency (OV90): inactive | Potency (Tov112D): inactive

CCNC(=O)C#Cc1ccc2c(C(=Nc3ccc(CN(C)C)cc3)c3ccccc3)c(O)[nH]c2c1
Potency (C33A): inactive | Potency (Hek293T): inactive | Potency (JEG-3): inactive | Potency (OV90): 0.447 µM (active) | Potency (SKOV3): 1.41 µM (active) | Potency ([1]; HiBiT): 17.6 µM (active) | Potency ([1]; Viability): 9.91 µM (active)

NC(=O)CCCSc1nc(N)nc(-c2c(Cl)cc3c4c(cccc24)COC3)n1
Potency (C33A): 0.891 µM (active) | Potency (HeLa): inactive | Potency (OV90): 0.708 µM (active) | Potency (PA-1): 0.891 µM (active) | Potency (Tov-21-G): 1 µM (active)

N#CSc1cc(SC#N)c(N)nc1N
activity change, negative = cytotoxicity (CAOV3): -3.29% [at 11.6 µM] | activity change, negative = cytotoxicity (CASKI): 10.8% [at 11.6 µM] | activity change, negative = cytotoxicity (HeLa): -2.58% [at 11.6 µM] | activity change, negative = cytotoxicity (JEG-3): 10.3% [at 11.6 µM] | activity change, negative = cytotoxicity (OV90): 2.64% [at 11.6 µM] | activity change, negative = cytotoxicity (SKOV3): -0.394% [at 11.6 µM] | activity change, negative = cytotoxicity (Tov-21-G): -3.87% [at 11.6 µM]

CNc1ccc([N+](=O)[O-])c(Nc2ccc3[nH]ncc3c2)n1
Potency (CAOV3): inactive | Potency (CASKI): inactive | Potency (HeLa): 25.1 µM (active) | Potency (JEG-3): inactive | Potency (OV90): inactive | Potency (SKOV3): inactive

Cc1nc(C#Cc2ccnc(Cl)c2)c(C)n1-c1ccc(F)cc1
Potency (CAOV3): inactive | Potency (CASKI): inactive | Potency (Es-2): inactive | Potency (HeLa): inactive | Potency (JEG-3): inactive | Potency (OV90): inactive | Potency (PA-1): inactive | Potency (Tov-21-G): inactive | Potency (Tov112D): inactive

COc1cc(N2CCC(N3CCN(C)CC3)CC2)ccc1Nc1ncc(Cl)c(Nc2ccccc2P(C)(C)=O)n1
Potency (CAOV3): 2.24 µM (active) | Potency (CASKI): 10 µM (active) | Potency (HeLa): 6.31 µM (active) | Potency (JEG-3): inactive | Potency (PA-1): 11.2 µM (active) | Potency (SKOV3): 8.91 µM (active) | Potency (Tov-21-G): 7.08 µM (active)

O=C(COc1ccc(C(=O)c2ccccc2)cc1)NC1CCN(Cc2ccccc2)CC1
Potency (CAOV3): inactive | Potency (CASKI): inactive | Potency (Es-2): inactive | Potency (HeLa): inactive | Potency (JEG-3): inactive | Potency (PA-1): inactive | Potency (Tov-21-G): inactive | Potency (Tov112D): inactive

CCC(C)C(=O)OC12C(OC(C)=O)C(C)C3(O)C(C=C(CO)CC4(O)C(=O)C(C)=CC43)C1C2(C)C (centres undefined)
Potency (CAOV3): inactive | Potency (CASKI): inactive | Potency (Es-2): 0.316 µM (active) | Potency (HeLa): inactive | Potency (Hek293T): inactive | Potency (JEG-3): inactive | Potency (SKOV3): inactive | Potency (Tov-21-G): inactive | Potency (Tov112D): inactive

C=C1CC2OC(=O)C(COC)C2C(OC(=O)/C(C)=C\C)CC2(C)OC1=CC2=O (centres undefined)
Potency (CAOV3): inactive | Potency (CASKI): inactive | Potency (HeLa): inactive | Potency (JEG-3): inactive | Potency (OV90): inactive | Potency (SKOV3): inactive | Potency (Tov112D): inactive

CCCCc1c(-c2ccc(OC)cc2)[nH]c2nccnc12
Potency (CAOV3): inactive | Potency (CASKI): inactive | Potency (Es-2): inactive | Potency (HeLa): inactive | Potency (Hek293T): inactive | Potency (JEG-3): inactive | Potency (OV90): inactive | Potency (PA-1): inactive | Potency (Tov-21-G): inactive | Potency (Tov112D): inactive

CC(C)S(=O)(=O)NC[C@@H]1CC(c2ccc(N3CCCC3)c(F)c2)=NO1
Potency (CAOV3): inactive | Potency (CASKI): inactive | Potency (Es-2): inactive | Potency (HeLa): inactive | Potency (JEG-3): inactive | Potency (PA-1): inactive | Potency (Tov-21-G): inactive | Potency (Tov112D): inactive

C/C=C(\C)C(=O)OC1C(C)C2(O)C(C=C(CO)CC3(O)C(=O)C(C)=CC32)C2C(C)(C)C12OC(=O)C(C)C (centres undefined)
Potency (CAOV3): inactive | Potency (CASKI): inactive | Potency (Es-2): inactive | Potency (HeLa): inactive | Potency (Hek293T): inactive | Potency (OV90): inactive | Potency (PA-1): inactive | Potency (SKOV3): inactive | Potency (Tov-21-G): inactive | Potency (Tov112D): inactive

CC(=O)Nc1cccc(Nc2ncnc(N3CCC(OCc4ccc(OC(F)(F)F)cc4)CC3)n2)c1C
Potency (CAOV3): inactive | Potency (CASKI): inactive | Potency (Es-2): inactive | Potency (HeLa): inactive | Potency (JEG-3): inactive | Potency (OV90): inactive | Potency (PA-1): inactive | Potency (Tov-21-G): inactive | Potency (Tov112D): inactive

COc1cc2c(cc1NS(=O)(=O)c1ccc(Br)cc1C)n(C)c(=O)n2C
Potency (CAOV3): 3.55 µM (active) | Potency (CASKI): inactive | Potency (HeLa): inactive | Potency (JEG-3): inactive | Potency (PA-1): inactive | Potency (Tov-21-G): inactive | Potency (Tov112D): inactive

CC(CCC1(O)OC2CC3C4CC=C5CC(O[C@@H]6O[C@H](CO)[C@@H](O[C@@H]7O[C@@H](C)[C@H](O)[C@@H](O)[C@H]7O)[C@H](O)[C@H]6O[C@@H]6O[C@@H](C)[C@H](O)[C@@H](O)[C@H]6O)CCC5(C)C4CCC3(C)C2C1C)CO[C@@H]1O[C@H](CO)[C@@H](O)[C@H](O)[C@H]1O (some centres undefined)
activity change, negative = cytotoxicity (CAOV3): -11% [at 11.6 µM] | activity change, negative = cytotoxicity (CASKI): 1.54% [at 11.6 µM] | activity change, negative = cytotoxicity (Es-2): 4.17% [at 11.6 µM] | activity change, negative = cytotoxicity (HeLa): -7.05% [at 11.6 µM] | activity change, negative = cytotoxicity (Hek293T): 4.44% [at 11.6 µM] | activity change, negative = cytotoxicity (JEG-3): 10.4% [at 11.6 µM] | activity change, negative = cytotoxicity (OV90): -6.71% [at 11.6 µM] | activity change, negative = cytotoxicity (Tov-21-G): -14.2% [at 11.6 µM] | activity change, negative = cytotoxicity (Tov112D): -1.44% [at 11.6 µM]
